# Results as given in the supplement of paper PMC10849652.
# About 8,800 targets were measured; listed, in parts, are those with a hit and a random draw of the rest. About 0.5% of all pairs of compound and target were hits. A number with no mark means an inactive call.
# How the values were obtained:
# Assay in all cases: log2 fold change, soluble protein after heating vs DMSO (PISA); higher = thermal stabilisation; K562 lysate, 10 uM; active = over 0.2 and 3.5 SD of the protein, either way, in both replicates (recomputed)
# vemurafenib = compound: CCCS(=O)(=O)Nc1ccc(F)c(C(=O)c2c[nH]c3ncc(-c4ccc(Cl)cc4)cc23)c1F [vemurafenib]
# How it was run: (§1)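 The values are log-two fold changes in thermal stability compared with solvent controls and come from duplicates. They were obtained by TMTpro 16plex LC-MS/MS, with channel sums equalised, on the supernatant after 21,000xg for 90 min. That supernatant came from crude K562 extract at 1 mg/mL protein treated with 10 μM compound for 30 min, heated for 3 min across 48°C-58°C, pooled and brought to 0.5% NP-40 at 4°C.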
# [1] = compound: CCCS(=O)(=O)Nc1ccc(F)c(C(=O)c2c[nH]c3ncc(Cl)cc23)c1F
# How it was run: as §1
# barasertib = compound: CCN(CCCOc1ccc2c(Nc3cc(CC(=O)Nc4cccc(F)c4)[nH]n3)ncnc2c1)CCOP(=O)(O)O [barasertib]
# How it was run: as §1
# [2] = compound: CC[C@@H]1C(=O)N(C)c2cnc(Nc3ccc(C(=O)NC4CCN(C)CC4)cc3OC)nc2N1C1CCCC1
# How it was run: as §1
# volasertib = compound: CC[C@@H]1C(=O)N(C)c2cnc(Nc3ccc(C(=O)N[C@H]4CC[C@H](N5CCN(CC6CC6)CC5)CC4)cc3OC)nc2N1C(C)C [volasertib]
# How it was run: as §1
# [3] = compound: CCn1c(C(=O)N(C2CC2)C2CC2)cc2c3c(ncn3C)c(Nc3cc(C)n(C)n3)nc21
# How it was run: as §1
# [4] = compound: CCn1cc(-c2ccnc3[nH]c(-c4cccc(CN(C)C)c4)cc23)c(-c2ccc(NC(=O)N(C)C)cc2)n1
# How it was run: as §1
# [5] = compound: CN1CCC(CNc2ccc3ncc(-c4cccc(OC(F)(F)F)c4)n3n2)CC1
# How it was run: as §1
# saracatinib = compound: CN1CCN(CCOc2cc(OC3CCOCC3)c3c(Nc4c(Cl)ccc5c4OCO5)ncnc3c2)CC1 [saracatinib]
# How it was run: as §1
# sotrastaurin = compound: CN1CCN(c2nc(C3=C(c4c[nH]c5ccccc45)C(=O)NC3=O)c3ccccc3n2)CC1 [sotrastaurin]
# How it was run: as §1
# alvocidib = compound: CN1CC[C@H](c2c(O)cc(O)c3c(=O)cc(-c4ccccc4Cl)oc23)[C@H](O)C1 [alvocidib]
# How it was run: as §1
# Tubastatin A = compound: CN1CCc2c(c3ccccc3n2Cc2ccc(C(=O)NO)cc2)C1 [Tubastatin A]
# How it was run: as §1
# [6] = compound: CNC(=O)C1=CC=CC=C1NC2=NC(=NC=C2Cl)NC3=C(C=C(C=C3)N4CCOCC4)OC
# How it was run: as §1
# defactinib = compound: CNC(=O)c1ccc(Nc2ncc(C(F)(F)F)c(NCc3nccnc3N(C)S(C)(=O)=O)n2)cc1 [defactinib]
# How it was run: as §1
# [7] = compound: CNc1nc(-c2ccc3c(N)n[nH]c3c2)cc(N2C[C@@H](C(=O)NC3CCCCC3)CC[C@H]2C)n1
# How it was run: as §1
# encorafenib = compound: COC(=O)N[C@@H](C)CNc1nccc(-c2cn(C(C)C)nc2-c2cc(Cl)cc(NS(C)(=O)=O)c2F)n1 [encorafenib]
# How it was run: as §1
# [8] = compound: COC(=O)[C@H](CCSC)NC(=O)C1=C(C=C(C=C1)NC[C@H](CS)N)C2=CC=CC=C2
# How it was run: as §1
# alisertib = compound: COc1cc(Nc2ncc3c(n2)-c2ccc(Cl)cc2C(c2c(F)cccc2OC)=NC3)ccc1C(=O)O [alisertib]
# How it was run: as §1
# [9] = compound: COc1cc2nc(-c3cc(F)ccc3O)nc(N[C@@H]3CNC[C@H]3C(C)(C)O)c2cc1OC
# How it was run: as §1
# gefitinib = compound: COc1cc2ncnc(Nc3ccc(F)c(Cl)c3)c2cc1OCCCN1CCOCC1 [gefitinib]
# How it was run: as §1
# Sequence of UniProt O00767 (O00767 whole entry, looked up): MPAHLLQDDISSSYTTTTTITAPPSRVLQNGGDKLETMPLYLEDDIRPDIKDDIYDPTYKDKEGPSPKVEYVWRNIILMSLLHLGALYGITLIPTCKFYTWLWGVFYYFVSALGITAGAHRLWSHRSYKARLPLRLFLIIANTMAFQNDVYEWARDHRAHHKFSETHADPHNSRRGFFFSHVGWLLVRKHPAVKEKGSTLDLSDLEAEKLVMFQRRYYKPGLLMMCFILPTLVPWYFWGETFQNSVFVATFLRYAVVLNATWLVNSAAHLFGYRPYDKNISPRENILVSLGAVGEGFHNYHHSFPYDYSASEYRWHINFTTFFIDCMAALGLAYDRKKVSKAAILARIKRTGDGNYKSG
# Sequence of UniProt Q9P0P0 (Q9P0P0 whole entry, looked up): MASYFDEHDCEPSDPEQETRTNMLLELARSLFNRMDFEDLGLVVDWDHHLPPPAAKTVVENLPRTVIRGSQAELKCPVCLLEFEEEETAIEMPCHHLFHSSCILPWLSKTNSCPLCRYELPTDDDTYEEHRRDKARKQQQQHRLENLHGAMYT
# Sequence of UniProt Q9UL25 (Q9UL25 whole entry, looked up): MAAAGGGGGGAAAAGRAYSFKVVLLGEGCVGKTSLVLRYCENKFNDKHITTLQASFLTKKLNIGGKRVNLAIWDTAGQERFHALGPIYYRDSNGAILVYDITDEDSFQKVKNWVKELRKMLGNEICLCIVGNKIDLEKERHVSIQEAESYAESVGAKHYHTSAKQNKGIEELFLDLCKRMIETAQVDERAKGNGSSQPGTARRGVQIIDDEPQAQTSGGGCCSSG
# Sequence of UniProt Q9Y3Z3 (Q9Y3Z3 whole entry, looked up): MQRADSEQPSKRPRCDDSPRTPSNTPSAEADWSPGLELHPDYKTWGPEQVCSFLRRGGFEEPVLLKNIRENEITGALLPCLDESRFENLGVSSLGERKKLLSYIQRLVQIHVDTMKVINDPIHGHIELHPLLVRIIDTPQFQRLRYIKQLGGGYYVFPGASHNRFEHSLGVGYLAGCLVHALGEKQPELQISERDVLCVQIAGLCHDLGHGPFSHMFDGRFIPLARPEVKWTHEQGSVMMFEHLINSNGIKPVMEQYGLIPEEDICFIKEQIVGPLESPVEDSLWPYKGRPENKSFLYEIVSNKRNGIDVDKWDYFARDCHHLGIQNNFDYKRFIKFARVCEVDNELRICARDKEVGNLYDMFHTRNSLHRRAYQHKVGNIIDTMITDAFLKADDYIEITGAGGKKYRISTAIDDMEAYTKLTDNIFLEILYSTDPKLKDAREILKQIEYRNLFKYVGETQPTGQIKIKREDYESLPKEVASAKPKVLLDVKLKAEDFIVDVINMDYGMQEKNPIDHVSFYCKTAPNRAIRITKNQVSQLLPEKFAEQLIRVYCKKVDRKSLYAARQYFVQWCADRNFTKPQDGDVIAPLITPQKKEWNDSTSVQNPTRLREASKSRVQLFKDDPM
# Sequence of UniProt Q9HBH5 (Q9HBH5 whole entry, looked up): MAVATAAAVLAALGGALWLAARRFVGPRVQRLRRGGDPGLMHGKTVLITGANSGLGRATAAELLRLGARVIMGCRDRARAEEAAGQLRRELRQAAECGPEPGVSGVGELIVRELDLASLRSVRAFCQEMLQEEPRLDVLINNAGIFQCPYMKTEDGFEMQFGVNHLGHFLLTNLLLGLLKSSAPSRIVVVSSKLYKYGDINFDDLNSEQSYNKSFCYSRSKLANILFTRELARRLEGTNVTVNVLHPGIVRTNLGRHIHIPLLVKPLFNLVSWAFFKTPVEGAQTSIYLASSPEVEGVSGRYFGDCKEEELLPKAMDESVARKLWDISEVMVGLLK
# Sequence of UniProt P11233 (P11233 whole entry, looked up): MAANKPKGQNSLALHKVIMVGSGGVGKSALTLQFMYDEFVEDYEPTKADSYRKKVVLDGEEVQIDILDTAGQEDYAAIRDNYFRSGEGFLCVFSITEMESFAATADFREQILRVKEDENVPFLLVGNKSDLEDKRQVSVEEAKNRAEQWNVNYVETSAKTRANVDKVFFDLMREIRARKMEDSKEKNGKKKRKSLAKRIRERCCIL
# Sequence of UniProt P58004 (P58004 whole entry, looked up): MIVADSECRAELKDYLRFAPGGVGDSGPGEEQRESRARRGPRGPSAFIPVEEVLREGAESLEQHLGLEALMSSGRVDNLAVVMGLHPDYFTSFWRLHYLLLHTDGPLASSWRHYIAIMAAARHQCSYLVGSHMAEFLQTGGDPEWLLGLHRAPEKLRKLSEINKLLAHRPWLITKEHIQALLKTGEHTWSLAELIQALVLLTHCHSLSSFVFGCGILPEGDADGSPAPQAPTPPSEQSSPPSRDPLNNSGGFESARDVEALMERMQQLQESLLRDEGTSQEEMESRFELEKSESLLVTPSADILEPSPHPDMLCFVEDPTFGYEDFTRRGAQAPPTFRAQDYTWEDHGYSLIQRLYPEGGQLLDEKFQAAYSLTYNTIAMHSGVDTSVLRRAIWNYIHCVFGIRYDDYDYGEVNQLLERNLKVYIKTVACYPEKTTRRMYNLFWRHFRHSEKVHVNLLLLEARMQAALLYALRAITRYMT
# Sequence of UniProt Q13530 (Q13530 whole entry, looked up): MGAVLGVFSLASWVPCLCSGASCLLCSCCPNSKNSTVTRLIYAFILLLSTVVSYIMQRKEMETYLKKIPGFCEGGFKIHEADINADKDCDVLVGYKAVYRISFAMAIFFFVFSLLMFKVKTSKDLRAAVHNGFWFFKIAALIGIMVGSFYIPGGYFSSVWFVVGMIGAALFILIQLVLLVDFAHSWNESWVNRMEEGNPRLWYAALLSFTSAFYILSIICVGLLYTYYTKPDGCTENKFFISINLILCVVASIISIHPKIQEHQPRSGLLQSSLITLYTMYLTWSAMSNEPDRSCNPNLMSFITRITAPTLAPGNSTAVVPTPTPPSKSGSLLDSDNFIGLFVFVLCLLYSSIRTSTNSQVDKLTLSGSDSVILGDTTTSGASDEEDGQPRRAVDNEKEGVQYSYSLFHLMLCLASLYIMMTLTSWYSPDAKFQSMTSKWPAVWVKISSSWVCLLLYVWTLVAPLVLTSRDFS
# Sequence of UniProt P18754 (P18754 whole entry, looked up): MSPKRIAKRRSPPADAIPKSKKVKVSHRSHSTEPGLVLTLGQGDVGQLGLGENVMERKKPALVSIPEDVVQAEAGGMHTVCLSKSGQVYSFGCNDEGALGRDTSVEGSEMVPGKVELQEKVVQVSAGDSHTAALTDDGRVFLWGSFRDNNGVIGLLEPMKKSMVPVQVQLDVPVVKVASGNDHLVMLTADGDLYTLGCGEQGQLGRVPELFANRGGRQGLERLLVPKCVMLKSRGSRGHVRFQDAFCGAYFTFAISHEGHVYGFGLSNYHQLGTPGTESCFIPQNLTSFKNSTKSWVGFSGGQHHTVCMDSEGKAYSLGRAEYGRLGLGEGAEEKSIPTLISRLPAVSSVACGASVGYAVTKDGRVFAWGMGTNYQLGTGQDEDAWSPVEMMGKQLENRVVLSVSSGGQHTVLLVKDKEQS
# Sequence of UniProt P04049 (P04049 whole entry, looked up): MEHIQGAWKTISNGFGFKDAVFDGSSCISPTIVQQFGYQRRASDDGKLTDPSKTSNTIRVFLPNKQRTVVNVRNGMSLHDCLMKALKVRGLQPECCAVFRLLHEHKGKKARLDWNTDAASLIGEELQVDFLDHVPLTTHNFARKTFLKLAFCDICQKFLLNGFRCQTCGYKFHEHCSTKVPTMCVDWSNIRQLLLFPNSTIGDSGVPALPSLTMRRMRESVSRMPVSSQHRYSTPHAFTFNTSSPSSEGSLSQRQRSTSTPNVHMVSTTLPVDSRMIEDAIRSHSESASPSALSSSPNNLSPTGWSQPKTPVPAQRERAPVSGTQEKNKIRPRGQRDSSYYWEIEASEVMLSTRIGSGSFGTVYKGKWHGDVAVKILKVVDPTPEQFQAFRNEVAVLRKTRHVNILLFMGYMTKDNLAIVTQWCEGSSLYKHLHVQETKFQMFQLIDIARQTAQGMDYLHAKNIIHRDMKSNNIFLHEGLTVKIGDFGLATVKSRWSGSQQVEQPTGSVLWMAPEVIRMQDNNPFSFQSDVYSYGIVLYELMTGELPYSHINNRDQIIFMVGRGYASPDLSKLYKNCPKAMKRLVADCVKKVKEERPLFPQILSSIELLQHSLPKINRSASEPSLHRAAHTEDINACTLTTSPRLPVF
# Sequence of UniProt Q15287 (Q15287 whole entry, looked up): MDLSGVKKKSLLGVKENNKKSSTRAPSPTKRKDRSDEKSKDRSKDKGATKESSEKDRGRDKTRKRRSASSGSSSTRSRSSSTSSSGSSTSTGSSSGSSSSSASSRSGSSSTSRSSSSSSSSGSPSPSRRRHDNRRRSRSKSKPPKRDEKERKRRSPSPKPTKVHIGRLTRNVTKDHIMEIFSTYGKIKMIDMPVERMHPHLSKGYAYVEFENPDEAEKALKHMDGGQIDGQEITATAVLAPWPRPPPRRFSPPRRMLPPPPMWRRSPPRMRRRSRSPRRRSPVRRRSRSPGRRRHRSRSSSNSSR
# Sequence of UniProt O14730 (O14730 whole entry, looked up): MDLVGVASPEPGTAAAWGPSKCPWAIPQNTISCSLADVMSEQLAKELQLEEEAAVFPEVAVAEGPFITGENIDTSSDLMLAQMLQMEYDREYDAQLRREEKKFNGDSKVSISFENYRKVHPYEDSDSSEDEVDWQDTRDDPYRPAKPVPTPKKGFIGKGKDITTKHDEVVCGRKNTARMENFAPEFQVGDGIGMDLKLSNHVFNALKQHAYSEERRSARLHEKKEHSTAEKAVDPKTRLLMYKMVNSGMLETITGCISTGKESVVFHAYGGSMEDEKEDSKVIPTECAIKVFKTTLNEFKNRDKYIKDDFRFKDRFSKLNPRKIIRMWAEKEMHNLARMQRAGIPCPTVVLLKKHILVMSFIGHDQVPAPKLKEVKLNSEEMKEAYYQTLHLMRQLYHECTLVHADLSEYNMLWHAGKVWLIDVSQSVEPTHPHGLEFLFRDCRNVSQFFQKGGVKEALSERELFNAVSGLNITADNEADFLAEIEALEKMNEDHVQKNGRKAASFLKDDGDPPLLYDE
Target,log2 fold change (vemurafenib),log2 fold change [1],log2 fold change (barasertib),log2 fold change [2],log2 fold change (volasertib),log2 fold change [3],log2 fold change [4],log2 fold change [5],log2 fold change (saracatinib),log2 fold change (sotrastaurin),log2 fold change (alvocidib),log2 fold change (Tubastatin A),log2 fold change [6],log2 fold change (defactinib),log2 fold change [7],log2 fold change (encorafenib),log2 fold change [8],log2 fold change (alisertib),log2 fold change [9],log2 fold change (gefitinib)
RNPS1 (UniProt Q15287),-0.03,0.001,-0.008,-0.175,0.043,-0.022,0.02,0.077,-0.04,-0.003,-0.043,0.102,0.02,-0.009,0.029,0.069,0.01,0.02,0.01,0.006
RAB21 (UniProt Q9UL25),-0.038,-0.005,0.041,0.005,-0.006,0.008,0.262 (active),-0.06,0.029,-0.021,0.069,0.034,0.048,-0.025,0.026,0.005,-0.072,0.015,0.013,0.003
SCD (UniProt O00767),-0.03,0.111,0.042,0.006,0.098,-0.082,-0.504 (active),0.212,0.071,0.084,-0.138,-0.015,-0.014,-0.02,-0.091,-0.097,0.076,0.006,0.004,0.011
RNF181 (UniProt Q9P0P0),-0.06,0.025,0.179,-0.036,0.004,0.018,-0.013,-0.035,-0.03,-0.02,0,0.021,0.037,0.044,-0.008,0.029,-0.201,-0.011,-0.004,-0.083
RCC1 isoform 2 (UniProt P18754),0.049,0.018,-0.008,-0.114,-0.066,0.027,-0.105,-0.046,-0.021,0.001,0.012,-0.168,0.018,0.055,-0.007,0.006,0.151,0.006,-0.017,-0.003
RAC2 (UniProt P15153),0.028,0.034,0.054,0.049,-0.071,-0.001,-0.011,0.008,0.045,-0.058,0.047,-0.086,0.082,0.007,0.06,-0.022,-0.001,0.051,0.056,0.016
SESN2 (UniProt P58004),-0.008,0.025,0.049,-0.103,-0.066,0.019,0.02,-0.105,-0.043,0.047,0.028,-0.093,-0.028,0.039,0.033,0.038,-0.001,-0.026,-0.045,-0.034
RAF1 isoform 2 (UniProt P04049),0.739 (active),-0.142,0.068,-0.159,-0.083,-0.029,-0.028,-0.037,-0.014,-0.041,0.048,-0.022,0.019,-0.097,-0.001,1.06 (active),0.048,-0.007,0.052,0.022
RPS4X (UniProt P62701),0.001,-0.014,-0.033,0.001,-0.007,-0.025,0.242 (active),-0.059,-0.016,-0.009,0.039,0.032,-0.03,-0.027,0.029,-0.036,0.063,0.004,0.002,-0.028
RDH14 (UniProt Q9HBH5),0.038,0.026,-0.007,-0.076,-0.022,0.009,-0.228,0.061,-0.015,0.074,-0.001,-0.033,0.088,-0.044,-0.123,-0.028,-0.199,0.07,-0.043,-0.07
SAMHD1 (UniProt Q9Y3Z3),0.034,0.045,0.007,-0.032,-0.037,0.068,-0.096,0.079,-0.052,0.032,-0.019,-0.072,0.041,-0.021,-0.015,0,0.099,-0.013,0.02,0.044
RIOK3 (UniProt O14730),0.021,-0.004,0.004,-0.098,-0.041,-0.032,-0.052,-0.024,-0.03,0.013,-0.04,-0.273 (active),0.029,0.018,0.12,0.058,0.132,-0.006,0,0.055
RPS29 (UniProt P62273),-0.005,0.039,-0.034,-0.028,0.078,0.109,1.01 (active),-0.262,-0.007,-0.133,0.23,-0.052,-0.029,-0.027,0.081,-0.062,0.151,-0.278,0.032,-0.138
SERINC3 (UniProt Q13530),0.05,0.074,-0.02,0.039,0.066,-0.05,-0.443 (active),0.224,0.052,0.081,-0.074,-0.008,0.057,-0.091,0.065,0.023,-0.109,-0.047,0.055,0.014
RALA (UniProt P11233),0.033,0.004,-0.001,0.029,0.014,-0.023,-0.289 (active),0.169,-0.021,-0.027,-0.164,0.044,0.016,-0.057,0.056,0.03,-0.102,0.009,0.01,0.023
